Results as given in PubChem BioAssay AID1159580 (chemical genetic matrix, 2015).
Where “and” joins values, the source holds several entries; their conditions need not be identical. Identical values can stand only once. Screen size: about 5,500 compounds; about 2,000 (36%) were called active. Another 18% or so got no clear call; they are omitted. No stated cut-off is given here; in the data, active means normalized growth mostly below about 0.91 (no sharp cut-off); inconclusive means no clear call, values can overlap the other calls; inactive means mostly above about 0.92. The list shows a part of the results.

Assay: chemical genetic growth profiling, strain panel (AID 1159580);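 further: tested at 20 µM; growth read once vehicle control cultures reached saturation at 30 °C; 1 = growth at the plate median or of vehicle wells; lower values mean less growth of the strain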
Details: growth OD

Measured: normalized growth

CC(C(=O)O)c1cccc(C(=O)c2ccccc2)c1 (stereo not drawn)
inactive: S. cerevisiae deletion strains, locus YJR075W, strain HOC1, hits give low values 1 and 1.06 | S. cerevisiae deletion strains, locus YKL009W, strain mrt4, hits give low values 0.982 | S. cerevisiae deletion strains, locus YKL068W, hits give low values 0.971 | S. cerevisiae deletion strains, locus YKL085W, strain MDH1 (second series), hits give low values 0.968 | S. cerevisiae deletion strains, locus YKL085W, strain MDH1, hits give low values 0.968 | S. cerevisiae deletion strains, locus YKL160W, strain elf1, hits give low values 0.978 | S. cerevisiae deletion strains, locus YKL190W, strain CNB1, hits give low values 0.994 | S. cerevisiae deletion strains, locus YKR001C, strain vps1, hits give low values 0.992 | S. cerevisiae deletion strains, locus YKR026C, strain gcn3, hits give low values 0.984 | S. cerevisiae deletion strains, locus YKR091W, strain srl3, hits give low values 0.989 | S. cerevisiae deletion strains, locus YLL001W, strain dnm1, hits give low values 0.984 | S. cerevisiae deletion strains, locus YLL026W, hits give low values 0.982 | S. cerevisiae deletion strains, locus YLL041C, strain sdh2, hits give low values 1.01 | S. cerevisiae deletion strains, locus YLR027C, strain aat2, hits give low values 0.991 | S. cerevisiae deletion strains, locus YLR039C, strain RIC1, hits give low values 0.993 | S. cerevisiae deletion strains, locus YLR058C, strain SHM2, hits give low values 0.997 | S. cerevisiae deletion strains, locus YLR102C, strain apc9, hits give low values 0.974 | S. cerevisiae deletion strains, locus YLR113W, strain HOG1, hits give low values 1.02 | S. cerevisiae deletion strains, locus YLR221C, strain rsa3, hits give low values 1.01 | S. cerevisiae deletion strains, locus YLR258W, strain gsy2, hits give low values 0.987 | S. cerevisiae deletion strains, locus YLR262C, strain YPT6 (second series), hits give low values 0.987 | S. cerevisiae deletion strains, locus YLR262C, strain YPT6, hits give low values 0.968 | S. cerevisiae deletion strains, locus YLR268W, strain sec22, hits give low values 0.972 | S. cerevisiae deletion strains, locus YLR320W, strain mms22, hits give low values 0.971 | S. cerevisiae deletion strains, locus YLR330W, strain CHS5, hits give low values 0.985 | S. cerevisiae deletion strains, locus YLR342W, strain FKS1 (second series), hits give low values 1.01 | S. cerevisiae deletion strains, locus YLR342W, strain FKS1, hits give low values 1 | S. cerevisiae deletion strains, locus YLR357W, strain rsc2, hits give low values 0.933 | S. cerevisiae deletion strains, locus YLR370C, strain arc18, hits give low values 0.979 | S. cerevisiae deletion strains, locus YLR371W, strain rom2, hits give low values 0.978 | S. cerevisiae deletion strains, locus YLR384C, strain iki3, hits give low values 0.963 | S. cerevisiae deletion strains, locus YLR418C, strain cdc73, hits give low values 0.971 | S. cerevisiae deletion strains, locus YML016C, strain PPZ1, hits give low values 0.996 | S. cerevisiae deletion strains, locus YML032C, strain rad52, hits give low values 0.996 | S. cerevisiae deletion strains, locus YML120C, strain ndi1, hits give low values 0.994 | S. cerevisiae deletion strains, locus YML124C, strain tub3, hits give low values 0.971 | S. cerevisiae deletion strains, locus YMR058W, strain fet3, hits give low values 0.995 | S. cerevisiae deletion strains, locus YMR078C, strain ctf18, hits give low values 0.959 | S. cerevisiae deletion strains, locus YMR125W, strain sto1, hits give low values 0.991 | S. cerevisiae deletion strains, locus YMR129W, hits give low values 0.981 | S. cerevisiae deletion strains, locus YMR205C, strain PFK2, hits give low values 0.985 | S. cerevisiae deletion strains, locus YMR223W, strain ubp8, hits give low values 0.976 | S. cerevisiae deletion strains, locus YMR231W, strain pep5, hits give low values 0.985 | S. cerevisiae deletion strains, locus YMR307W, strain GAS1, hits give low values 0.995 | S. cerevisiae deletion strains, locus YNL067W, strain RPL9B, hits give low values 1.04 | S. cerevisiae deletion strains, locus YNL071W, strain lat1, hits give low values 0.997 | S. cerevisiae deletion strains, locus YNL175C, strain NOP13, hits give low values 1.02 | S. cerevisiae deletion strains, locus YNL183C, strain NPR1, hits give low values 0.955 | S. cerevisiae deletion strains, locus YNL197C, strain WHI3, hits give low values 0.992 | S. cerevisiae deletion strains, locus YNL209W, strain ssb2, hits give low values 0.999 | S. cerevisiae deletion strains, locus YNL224C, strain SQS1, hits give low values 0.997 | S. cerevisiae deletion strains, locus YNL233W, strain BNI4, hits give low values 1.05 | S. cerevisiae deletion strains, locus YNL248C, strain rpa49, hits give low values 0.968 | S. cerevisiae deletion strains, locus YNL250W, strain rad50, hits give low values 0.927 | S. cerevisiae deletion strains, locus YNL271C, strain bni1, hits give low values 0.956 | S. cerevisiae deletion strains, locus YNL298W, strain CLA4, hits give low values 0.973 | S. cerevisiae deletion strains, locus YNL307C, strain MCK1, hits give low values 0.978 | S. cerevisiae deletion strains, locus YNL322C, strain KRE1 (second series), hits give low values 0.953 | S. cerevisiae deletion strains, locus YNL322C, strain KRE1, hits give low values 0.994 and 1.03 | S. cerevisiae deletion strains, locus YNR049C, strain mso1, hits give low values 0.995 | S. cerevisiae deletion strains, locus YNR052C, strain pop2, hits give low values 0.958 | S. cerevisiae deletion strains, locus YOL006C, strain TOP1, hits give low values 1.06 | S. cerevisiae deletion strains, locus YOL012C, strain htz1 1.22 | S. cerevisiae deletion strains, locus YOL147C, strain pex11, hits give low values 0.977 | S. cerevisiae deletion strains, locus YOR001W, strain rrp6, hits give low values 1 | S. cerevisiae deletion strains, locus YOR061W, strain CKA2, hits give low values 1 | S. cerevisiae deletion strains, locus YOR069W, strain VPS5, hits give low values 0.987 | S. cerevisiae deletion strains, locus YOR070C, strain gyp1, hits give low values 0.985 | S. cerevisiae deletion strains, locus YOR080W, strain dia2, hits give low values 0.996 | S. cerevisiae deletion strains, locus YOR083W, strain WHI5 (second series), hits give low values 1.02 | S. cerevisiae deletion strains, locus YOR083W, strain WHI5, hits give low values 0.918 | S. cerevisiae deletion strains, locus YOR106W, strain vam3, hits give low values 0.963 | S. cerevisiae deletion strains, locus YOR136W, strain idh2, hits give low values 0.988 | S. cerevisiae deletion strains, locus YOR144C, strain elg1, hits give low values 0.98 | S. cerevisiae deletion strains, locus YOR184W, strain ser1, hits give low values 0.977 | S. cerevisiae deletion strains, locus YOR231W, strain MKK1, hits give low values 1.04 | S. cerevisiae deletion strains, locus YOR265W, strain rbl2, hits give low values 0.999 | S. cerevisiae deletion strains, locus YOR270C, strain vph1, hits give low values 1 | S. cerevisiae deletion strains, locus YOR290C, strain snf2, hits give low values 0.985 | S. cerevisiae deletion strains, locus YOR316C, strain cot1, hits give low values 0.968 | S. cerevisiae deletion strains, locus YPL051W, strain arl3, hits give low values 0.966 | S. cerevisiae deletion strains, locus YPL055C, strain LGE1, hits give low values 1.1 | S. cerevisiae deletion strains, locus YPL078C, strain atp4, hits give low values 0.972 | S. cerevisiae deletion strains, locus YPL106C, strain sse1, hits give low values 0.962 | S. cerevisiae deletion strains, locus YPL240C, strain hsp82, hits give low values 0.994 | S. cerevisiae deletion strains, locus YPL241C, strain CIN2, hits give low values 0.993 | S. cerevisiae deletion strains, locus YPL256C, strain CLN2, hits give low values 1.02 | S. cerevisiae deletion strains, locus YPR119W, strain clb2, hits give low values 0.963 | S. cerevisiae deletion strains, locus YPR141C, strain kar3, hits give low values 0.973 | S. cerevisiae deletion strains, locus YPR163C, strain tif3, hits give low values 0.979 | S. cerevisiae deletion strains, locus YPR167C, strain met16, hits give low values 0.977 | S. cerevisiae deletion strains, strain wtn01, hits give low values 0.971 | S. cerevisiae strains, strain wild type, hits give low values 1
